Assay results as given in the supplement of paper PMC10849652.
The full data set covers some 8,800 targets. This sample favours those with a hit. About 0.5% of all pairs of compound and target were hits.

Columns and labels:
Assay in all cases: log2 fold change, soluble protein after heating vs DMSO (PISA); higher = thermal stabilisation; K562 lysate, 10 uM; active = over 0.2 and 3.5 SD of the protein, either way, in both replicates (recomputed)
[1] = compound: Cc1cn(-c2cc(NC(=O)c3ccc(C)c(Nc4nccc(-c5cccnc5)n4)c3)cc(C(F)(F)F)c2)cn1 [nilotinib]
In short: (§1)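 Soluble protein was defined as the supernatant remaining after 21,000xg for 90 min, following pooling of heated aliquots and adjustment to 0.5% NP-40 at 4°C. Before that, crude K562 extract at 1 mg/mL protein in PBS pH 7.4 with 1 mM MgCl2 was treated with 10 μM compound for 30 min and heated for 3 min across 48°C-58°C. Quantification used TMTpro 16plex LC-MS/MS with channel sums equalised, and values are log-two fold changes in thermal stability relative to solvent controls from duplicates.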

[2] = compound: Cc1nc(Nc2n[nH]c3c2CN(C(=O)N[C@H](CN(C)C)c2ccccc2)C3(C)C)c2sccc2n1
In short: as §1

[3] = compound: Cc1nc(Nc2ncc(C(=O)Nc3c(C)cccc3Cl)s2)cc(N2CCN(CCO)CC2)n1 [dasatinib]
In short: as §1

[4] = compound: Cc1ncc(-c2ccnc(Nc3ccc(S(C)(=O)=O)cc3)n2)n1C(C)C
In short: as §1

[5] = compound: Cn1cc(-c2ccc3c(c2)CCN3C(=O)Cc2cccc(C(F)(F)F)c2)c2c(N)ncnc21
In short: as §1

[6] = compound: Cn1cc(CNCC2CCN(c3ncc(C(=O)NO)cn3)CC2)c2ccccc21 [quisinostat]
In short: as §1

[7] = compound: Cn1cncc1[C@@](N)(c1ccc(Cl)cc1)c1ccc2c(c1)c(-c1cccc(Cl)c1)cc(=O)n2C [tipifarnib]
In short: as §1

[8] = compound: NC(=O)Nc1cc(-c2cccc(F)c2)sc1C(=O)N[C@H]1CCCNC1
In short: as §1

[9] = compound: NC(=O)c1cnc(N[C@@H]2CCCC[C@@H]2N)nc1Nc1cccc(-n2nccn2)c1
In short: as §1

[10] = compound: NC1(c2ccc(-c3nc4ccn5c(=O)[nH]nc5c4cc3-c3ccccc3)cc2)CCC1
In short: as §1

Measured: log2 fold change

RMC1 (UniProt Q96DM3)
Chain of UniProt Q96DM3 (Q96DM3 whole entry, looked up): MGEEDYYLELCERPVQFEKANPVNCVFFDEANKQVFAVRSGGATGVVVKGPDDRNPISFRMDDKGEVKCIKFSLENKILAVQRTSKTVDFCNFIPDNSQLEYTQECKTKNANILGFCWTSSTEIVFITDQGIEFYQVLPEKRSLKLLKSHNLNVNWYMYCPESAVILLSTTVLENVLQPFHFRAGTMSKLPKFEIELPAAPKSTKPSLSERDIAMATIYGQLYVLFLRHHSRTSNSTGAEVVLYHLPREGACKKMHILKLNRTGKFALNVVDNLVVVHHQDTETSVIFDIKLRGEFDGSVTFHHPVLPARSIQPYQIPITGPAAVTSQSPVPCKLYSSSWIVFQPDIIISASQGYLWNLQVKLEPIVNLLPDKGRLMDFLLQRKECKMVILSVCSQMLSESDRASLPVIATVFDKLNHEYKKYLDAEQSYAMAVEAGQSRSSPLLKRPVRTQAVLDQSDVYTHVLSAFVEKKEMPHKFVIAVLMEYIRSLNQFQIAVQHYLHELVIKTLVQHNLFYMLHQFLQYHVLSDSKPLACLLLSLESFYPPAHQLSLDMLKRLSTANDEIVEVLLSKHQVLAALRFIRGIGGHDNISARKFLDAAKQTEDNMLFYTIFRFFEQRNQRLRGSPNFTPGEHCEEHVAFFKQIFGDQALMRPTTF
inactive: [1] 0.027 | [2] 0.005 | [3] 0.008 | [4] -0.002 | [5] 0.003 | [6] -0.02 | [7] -0.057 | [8] 0.035 | [9] -0.007 | [10] 0.036

RXRA (UniProt P19793)
Chain of UniProt P19793 (P19793 whole entry, looked up): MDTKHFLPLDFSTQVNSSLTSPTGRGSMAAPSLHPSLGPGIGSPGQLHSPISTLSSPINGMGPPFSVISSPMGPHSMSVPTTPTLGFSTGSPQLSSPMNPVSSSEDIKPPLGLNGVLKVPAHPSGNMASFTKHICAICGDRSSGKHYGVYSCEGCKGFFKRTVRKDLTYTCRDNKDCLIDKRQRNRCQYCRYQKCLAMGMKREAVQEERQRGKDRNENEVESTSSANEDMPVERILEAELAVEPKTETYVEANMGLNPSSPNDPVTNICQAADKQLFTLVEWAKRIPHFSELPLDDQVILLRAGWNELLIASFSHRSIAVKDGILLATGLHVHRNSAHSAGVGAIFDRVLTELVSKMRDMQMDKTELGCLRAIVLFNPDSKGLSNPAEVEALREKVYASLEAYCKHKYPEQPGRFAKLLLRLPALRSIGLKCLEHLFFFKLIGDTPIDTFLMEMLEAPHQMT
inactive: [1] 0.164 | [2] -0.053 | [3] -0.112 | [4] 0.119 | [5] -0.024 | [6] -0.028 | [7] 0.011 | [8] 0.027 | [9] 0.024 | [10] -0.014

RIC1 (UniProt Q4ADV7)
Chain of UniProt Q4ADV7 (Q4ADV7 whole entry, looked up): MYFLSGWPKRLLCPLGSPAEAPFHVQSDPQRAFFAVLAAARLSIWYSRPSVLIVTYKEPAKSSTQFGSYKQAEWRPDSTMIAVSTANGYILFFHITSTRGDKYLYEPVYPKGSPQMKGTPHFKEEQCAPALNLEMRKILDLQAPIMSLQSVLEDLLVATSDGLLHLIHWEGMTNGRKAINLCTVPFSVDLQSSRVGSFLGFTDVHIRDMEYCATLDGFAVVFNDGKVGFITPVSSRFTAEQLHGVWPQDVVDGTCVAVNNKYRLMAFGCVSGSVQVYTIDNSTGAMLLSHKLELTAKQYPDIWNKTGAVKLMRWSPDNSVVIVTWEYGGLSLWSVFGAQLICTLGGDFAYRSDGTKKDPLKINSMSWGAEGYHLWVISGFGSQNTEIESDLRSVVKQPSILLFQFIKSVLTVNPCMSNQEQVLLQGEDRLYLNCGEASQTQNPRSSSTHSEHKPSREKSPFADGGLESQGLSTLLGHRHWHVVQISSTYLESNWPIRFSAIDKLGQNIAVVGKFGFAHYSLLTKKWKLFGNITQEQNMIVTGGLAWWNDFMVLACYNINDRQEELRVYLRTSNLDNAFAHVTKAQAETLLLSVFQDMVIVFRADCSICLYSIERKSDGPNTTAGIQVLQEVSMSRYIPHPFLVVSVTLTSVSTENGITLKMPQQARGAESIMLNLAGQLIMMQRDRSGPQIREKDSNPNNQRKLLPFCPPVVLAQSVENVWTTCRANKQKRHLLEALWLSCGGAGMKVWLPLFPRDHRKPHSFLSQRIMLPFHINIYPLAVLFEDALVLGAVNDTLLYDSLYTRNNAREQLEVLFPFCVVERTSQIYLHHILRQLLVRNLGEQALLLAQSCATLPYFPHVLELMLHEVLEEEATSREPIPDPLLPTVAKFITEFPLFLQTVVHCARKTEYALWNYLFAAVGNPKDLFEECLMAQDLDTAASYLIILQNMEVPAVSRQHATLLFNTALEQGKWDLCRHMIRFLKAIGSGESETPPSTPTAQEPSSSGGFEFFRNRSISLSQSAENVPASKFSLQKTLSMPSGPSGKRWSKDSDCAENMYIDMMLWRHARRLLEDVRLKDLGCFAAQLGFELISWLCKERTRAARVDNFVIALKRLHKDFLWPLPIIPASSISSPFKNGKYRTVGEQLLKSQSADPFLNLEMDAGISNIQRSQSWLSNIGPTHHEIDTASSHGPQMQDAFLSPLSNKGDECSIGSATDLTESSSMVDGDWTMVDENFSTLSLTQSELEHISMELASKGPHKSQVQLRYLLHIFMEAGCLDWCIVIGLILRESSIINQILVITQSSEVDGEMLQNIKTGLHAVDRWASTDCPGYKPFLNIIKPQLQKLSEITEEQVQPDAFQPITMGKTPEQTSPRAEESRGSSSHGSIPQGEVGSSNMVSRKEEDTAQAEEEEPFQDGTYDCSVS
inactive: [1] -0.069 | [2] 0.033 | [3] 0.001 | [4] 0.086 | [5] 0.008 | [6] -0.169 | [7] 0.085 | [8] 0.097 | [9] -0.085 | [10] 0.002

RBM8A (UniProt Q9Y5S9)
inactive: [1] -0.005 | [2] 0.025 | [3] 0.023 | [4] 0.004 | [5] 0.067 | [6] 0.187 | [7] 0.051 | [8] -0.016 | [9] 0 | [10] 0.108

RNASEH2B (UniProt Q5TBB1)
inactive: [1] 0.024 | [2] 0.007 | [3] -0.024 | [4] -0.001 | [5] -0.011 | [6] -0.059 | [7] -0.009 | [8] 0.037 | [9] 0.004 | [10] -0.015

RNF149 (UniProt Q8NC42)
inactive: [1] 0.083 | [2] 0.129 | [3] -0.019 | [4] 0.099 | [5] 0.003 | [6] -0.019 | [7] 0.087 | [8] 0.038 | [9] 0.156 | [10] -0.019

RPS6KA1 (UniProt Q15418)
inactive: [1] -0.037 | [2] 0.204 | [3] -0.113 | [4] 0.078 | [5] 0.031 | [6] -0.045 | [7] 0.002 | [8] 0.256 | [9] 0.093 | [10] -0.028

RPTOR (UniProt Q8N122)
inactive: [1] -0.005 | [2] -0.035 | [3] -0.041 | [4] -0.016 | [5] 0.011 | [6] -0.057 | [7] 0.014 | [8] 0.047 | [9] 0.006 | [10] -0.041

SESN2 (UniProt P58004)
inactive: [1] 0.019 | [2] 0.027 | [3] -0.023 | [4] 0.021 | [5] 0.028 | [6] -0.051 | [7] 0.007 | [8] 0.092 | [9] 0.034 | [10] -0.057

RXRB isoform 3 (UniProt P28702)
Chain of UniProt P28702 (P28702 whole entry, looked up): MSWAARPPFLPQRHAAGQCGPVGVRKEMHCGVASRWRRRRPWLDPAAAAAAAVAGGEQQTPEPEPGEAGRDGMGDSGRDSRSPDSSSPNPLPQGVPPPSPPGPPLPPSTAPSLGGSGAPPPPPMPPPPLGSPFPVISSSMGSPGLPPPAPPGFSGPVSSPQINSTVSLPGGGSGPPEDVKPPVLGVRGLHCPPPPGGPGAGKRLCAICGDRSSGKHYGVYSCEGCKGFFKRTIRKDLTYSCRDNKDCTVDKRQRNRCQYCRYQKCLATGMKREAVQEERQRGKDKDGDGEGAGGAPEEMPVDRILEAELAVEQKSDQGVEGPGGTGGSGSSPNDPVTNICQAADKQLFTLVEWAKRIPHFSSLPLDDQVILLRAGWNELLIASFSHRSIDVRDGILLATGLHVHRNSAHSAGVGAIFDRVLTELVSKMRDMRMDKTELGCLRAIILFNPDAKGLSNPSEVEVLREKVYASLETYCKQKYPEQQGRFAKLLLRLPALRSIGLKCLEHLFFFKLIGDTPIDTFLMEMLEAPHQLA
inactive: [1] 0.01 | [2] -0.038 | [3] -0.018 | [4] 0.001 | [5] 0.095 | [6] -0.038 | [7] -0.052 | [8] 0.032 | [9] -0.031 | [10] -0.199

RDH14 (UniProt Q9HBH5)
inactive: [1] 0.008 | [2] -0.006 | [3] 0.023 | [4] 0.004 | [5] 0.009 | [6] -0.016 | [7] 0.065 | [8] -0.011 | [9] -0.077 | [10] 0.048

RDH10 (UniProt Q8IZV5)
inactive: [1] -0.004 | [2] 0.011 | [3] 0.132 | [4] 0.026 | [5] -0.022 | [6] 0.05 | [7] 0.042 | [8] -0.002 | [9] -0.084 | [10] 0.073

SEC61G (UniProt P60059)
inactive: [1] -0.007 | [2] -0.061 | [3] 0 | [4] 0.089 | [5] -0.033 | [6] -0.045 | [7] 0.134 | [8] -0.01 | [9] 0.023 | [10] 0.053

RANBP2 (UniProt P49792)
inactive: [1] -0.018 | [2] 0.001 | [3] -0.059 | [4] 0.006 | [5] 0.021 | [6] -0.05 | [7] -0.055 | [8] 0.046 | [9] 0.007 | [10] -0.003

SCD (UniProt O00767)
Chain of UniProt O00767 (O00767 whole entry, looked up): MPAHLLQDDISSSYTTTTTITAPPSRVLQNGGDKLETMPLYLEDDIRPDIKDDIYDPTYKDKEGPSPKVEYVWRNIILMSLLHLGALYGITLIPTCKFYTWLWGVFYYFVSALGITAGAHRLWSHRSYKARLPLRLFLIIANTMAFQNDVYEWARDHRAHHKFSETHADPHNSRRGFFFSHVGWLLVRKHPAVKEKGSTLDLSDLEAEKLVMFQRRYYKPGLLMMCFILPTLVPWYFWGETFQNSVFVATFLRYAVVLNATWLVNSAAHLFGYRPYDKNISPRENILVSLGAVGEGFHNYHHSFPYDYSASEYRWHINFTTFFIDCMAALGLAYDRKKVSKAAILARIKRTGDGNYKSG
inactive: [1] -0.007 | [2] -0.017 | [3] 0.01 | [4] -0.01 | [5] 0.007 | [6] -0.144 | [7] -0.077 | [8] -0.023 | [9] -0.183 | [10] 0.03

RDX (UniProt P35241)
inactive: [1] -0.003 | [2] -0.006 | [3] 0.037 | [4] 0.048 | [5] -0.008 | [6] 0.047 | [7] 0.013 | [8] -0.007 | [9] 0.002 | [10] 0.006

RPS26P11 (UniProt Q5JNZ5)
inactive: [1] 0.026 | [2] 0.027 | [3] -0.017 | [4] 0.044 | [5] 0.02 | [6] -0.151 | [7] 0.004 | [8] -0.036 | [9] 0 | [10] -0.004

RPL28 (UniProt P46779)
inactive: [1] -0.018 | [2] -0.011 | [3] 0.009 | [4] -0.015 | [5] -0.005 | [6] 0.08 | [7] 0.002 | [8] -0.028 | [9] -0.011 | [10] -0.023

SCNM1 (UniProt Q9BWG6)
inactive: [1] -0.078 | [2] -0.045 | [3] 0.122 | [4] -0.091 | [5] 0.015 | [6] -0.061 | [7] 0.045 | [8] 0.06 | [9] -0.104 | [10] -0.106

RAB3IL1 (UniProt E9PK89)
inactive: [1] -0.039 | [2] -0.124 | [3] 0.08 | [4] 0.003 | [5] -0.084 | [6] 0.027 | [7] 0.061 | [8] -0.086 | [9] -0.012 | [10] 0.157

RRAGA (UniProt Q7L523)
inactive: [1] -0.144 | [2] 0.032 | [3] -0.025 | [4] -0.065 | [5] 0.024 | [6] -0.045 | [7] 0.109 | [8] 0.082 | [9] 0.033 | [10] -0.04

RNF168 (UniProt Q8IYW5)
Chain of UniProt Q8IYW5 (Q8IYW5 whole entry, looked up): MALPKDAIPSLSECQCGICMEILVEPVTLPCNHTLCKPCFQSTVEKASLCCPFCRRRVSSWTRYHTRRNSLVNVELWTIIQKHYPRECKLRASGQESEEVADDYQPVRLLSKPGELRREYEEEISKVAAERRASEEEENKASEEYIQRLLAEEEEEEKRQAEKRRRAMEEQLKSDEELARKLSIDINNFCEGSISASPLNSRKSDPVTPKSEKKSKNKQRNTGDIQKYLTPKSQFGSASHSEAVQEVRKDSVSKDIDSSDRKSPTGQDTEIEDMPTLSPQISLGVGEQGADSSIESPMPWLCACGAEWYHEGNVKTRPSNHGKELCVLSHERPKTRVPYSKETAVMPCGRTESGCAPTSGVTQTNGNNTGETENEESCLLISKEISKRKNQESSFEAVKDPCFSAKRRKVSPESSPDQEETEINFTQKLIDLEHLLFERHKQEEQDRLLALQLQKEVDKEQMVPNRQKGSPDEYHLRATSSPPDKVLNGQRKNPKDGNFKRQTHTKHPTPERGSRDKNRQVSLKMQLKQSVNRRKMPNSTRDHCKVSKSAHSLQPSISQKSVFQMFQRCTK
inactive: [1] 0.144 | [2] 0.085 | [3] 0.064 | [4] -0.186 | [5] 0.006 | [6] -0.019 | [7] 0.016 | [8] -0.009 | [9] -0.02 | [10] 0.018

RNF213, A0A0A0MTC1
inactive: [1] 0.015 | [2] -0.016 | [3] -0.027 | [4] -0.019 | [5] 0.035 | [6] -0.033 | [7] 0.001 | [8] 0.071 | [9] 0.015 | [10] -0.016

RECQL5 (UniProt O94762)
Chain of UniProt O94762 (O94762 whole entry, looked up): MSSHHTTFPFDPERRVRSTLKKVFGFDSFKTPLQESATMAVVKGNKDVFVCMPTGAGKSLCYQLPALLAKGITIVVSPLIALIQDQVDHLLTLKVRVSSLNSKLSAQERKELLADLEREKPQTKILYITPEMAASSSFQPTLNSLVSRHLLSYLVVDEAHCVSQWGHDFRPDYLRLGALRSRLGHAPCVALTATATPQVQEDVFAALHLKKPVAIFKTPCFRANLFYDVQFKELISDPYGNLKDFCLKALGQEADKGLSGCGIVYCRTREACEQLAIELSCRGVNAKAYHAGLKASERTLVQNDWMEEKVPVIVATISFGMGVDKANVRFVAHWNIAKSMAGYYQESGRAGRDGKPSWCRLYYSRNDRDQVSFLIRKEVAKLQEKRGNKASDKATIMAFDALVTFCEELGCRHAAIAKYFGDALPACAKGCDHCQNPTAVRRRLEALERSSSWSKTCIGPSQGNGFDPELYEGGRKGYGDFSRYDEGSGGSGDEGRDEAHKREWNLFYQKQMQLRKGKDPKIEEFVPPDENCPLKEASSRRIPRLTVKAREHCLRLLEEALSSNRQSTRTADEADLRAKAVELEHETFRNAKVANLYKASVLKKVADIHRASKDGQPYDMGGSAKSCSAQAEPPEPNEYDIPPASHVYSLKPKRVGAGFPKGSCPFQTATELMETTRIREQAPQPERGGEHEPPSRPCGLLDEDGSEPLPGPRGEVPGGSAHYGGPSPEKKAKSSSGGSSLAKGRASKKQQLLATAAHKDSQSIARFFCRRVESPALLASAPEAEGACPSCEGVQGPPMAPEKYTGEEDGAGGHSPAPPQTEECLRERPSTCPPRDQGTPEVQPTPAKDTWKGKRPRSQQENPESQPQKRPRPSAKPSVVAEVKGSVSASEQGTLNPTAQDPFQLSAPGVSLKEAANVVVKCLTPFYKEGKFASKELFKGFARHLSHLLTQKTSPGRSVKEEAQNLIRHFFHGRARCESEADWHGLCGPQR
inactive: [1] -0.026 | [2] 0.057 | [3] 0.023 | [4] 0.011 | [5] -0.04 | [6] -0.013 | [7] -0.064 | [8] 0.034 | [9] 0.343 | [10] 0.049

RPL27 (UniProt P61353)
inactive: [1] 0.022 | [2] -0.029 | [3] -0.049 | [4] 0.01 | [5] 0 | [6] 0.054 | [7] -0.01 | [8] -0.017 | [9] -0.023 | [10] 0.012

RELN (UniProt P78509)
inactive: [1] -0.086 | [2] -0.039 | [3] -0.005 | [4] -0.047 | [5] 0.002 | [6] -0.005 | [7] -0.032 | [8] 0.042 | [9] -0.101 | [10] 0.013
